This note sets out measurements from the supplement of paper PMC6555819.

Holding throughout (assay): PBM binding z-score (relative to random genomic background probes); higher = stronger binding; sequences stand for … in GC…GCGATTGACAGCGTAGAATGAAGG
Experiment [1] has as its system PPARg:RXRa DBDmut IVT, anti-RXR (DBD mutation: RXRa K156A/R161A, NR concentration 270 nM, RXRa partner concentration 90 nM). A digest of the protocol: (§1)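 Ligand-free nuclear receptor dimers were applied to custom Agilent 4×180K protein-binding microarrays whose double-stranded probes carried direct-repeat seeds, single-nucleotide variants, half-site ablations and random human genomic background sequences in 34-nt variable regions. Incubation lasted 1 h. Binding z-scores were computed against the random background probes from regression-normalized fluorescence.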

Experiment [2] relates to PPARg:RXRa IVT, anti-PPARg (NR concentration 270 nM, RXRa partner concentration 90 nM). Summed up: as §1
The subject of experiment [3] is PPARg DBDmut:RXRa IVT, anti-PPARg (DBD mutation: PPARg1 K132A/R137A, NR concentration 270 nM, RXRa partner concentration 90 nM). Summed up:
as §1

Experiment [4] concerns PPARg DBDmut IVT, anti-PPARg (DBD mutation: PPARg1 K132A/R137A, NR concentration 270 nM). A digest of the protocol:
as §1

Experiment [5] deals with PPARg homodimer (NR concentration 180 nM). A digest of the protocol: as §1
Experiment [6] concerns PXR:RXRa (NR concentration 270 nM, RXRa partner concentration 90 nM). A digest of the protocol: as §1
The test system of experiment [7] is PXR homodimer (NR concentration 270 nM). A digest of the protocol: as §1
Experiment [8] relates to RARa:RXR (NR concentration 270 nM, RXRa partner concentration 90 nM). Summed up:
as §1

Experiment [9] relates to RARa homodimer (NR concentration 270 nM). A digest of the protocol: as §1
Experiment [10] has as its system RARb:RXRa (NR concentration 270 nM, RXRa partner concentration 90 nM). Summed up: as §1
In experiment [11] the test system is RARb homodimer (NR concentration 270 nM). Summed up: as §1
Experiment [12] concerns RARg:RXRa (NR concentration 270 nM, RXRa partner concentration 90 nM). Summed up:
as §1

For experiment [13], the system named is RARg homodimer (NR concentration 270 nM). A digest of the protocol: as §1
In experiment [14] the test system is RXRa DBDmut IVT, anti-RXR (DBD mutation: RXRa K156A/R161A, NR concentration 90 nM). A digest of the protocol: as §1
For experiment [15], the system named is RXRa homodimer (NR concentration 180 nM). Summed up:
as §1

For experiment [16], the system named is THRa:RXRa (NR concentration 90 nM, RXRa partner concentration 90 nM). A digest of the protocol: as §1
Experiment [17] has as its system THRa homodimer (NR concentration 90 nM). A digest of the protocol:
as §1

In experiment [18] the test system is VDR homodimer (NR concentration 270 nM). A digest of the protocol: as §1

With ATCGAAAGGTCGACGAGATGAGTATACACCGTTT, the PBM binding z-score is 0.534 in [1]; 1.36 in experiment [2]; 1.43 in experiment [3]; 1.08 in experiment [4]; 1.2 in experiment [5]; 2.24 in experiment [6]. Moreover, the PBM binding z-score came out at 0.2 in [7]; 2.77 in [8]; 0.514 in experiment [9]; 3.79 in experiment [10]; 2.29 in [11]; 3.91 in [12]. Also, the PBM binding z-score in experiment [13] is 3.95; in experiment [14], 1.01; in experiment [15] it was 4.04; in [16], 1.72; in experiment [17] it was -0.43; in [18] it was 0.403.
For the sequence CATACAGGGTCAGCGAGGCCAGAGTAGGGACGGC, the PBM binding z-score in experiment [1] is 0.932; in experiment [2], 2.99; in [3] it was 0.657; in experiment [4] it was 0.403; in [5], 1.75; in experiment [6], 3.02. The PBM binding z-score in experiment [7] worked out at 0.862; in experiment [8], 3.03; in experiment [9], 0.389; in experiment [10], 4.24; in experiment [11], 3.42; in experiment [12] it was 4.59. The PBM binding z-score was found to be 4.23 in experiment [13]; 1.89 in experiment [14]; 4.45 in experiment [15]; 3.58 in experiment [16]; 1.01 in experiment [17]; 2.49 in [18].
As to AGAATGAGGTTAATAAGATCAGGGAATTGCGGTC, the PBM binding z-score in experiment [1] was found to be 3.37; in [2], 2.89; in [3], 0.759; in experiment [4], 0.384; in experiment [5], 1.23; in [6], 1.06. In addition, the PBM binding z-score is 0.151 in [7]; 1.48 in [8]; 0.329 in experiment [9]; 1.58 in experiment [10]; 0.992 in experiment [11]; 1.32 in [12]. In addition, the PBM binding z-score in [13] worked out at 1.09; in experiment [14], 1.16; in [15], 1.82; in [16] it was 2.04; in [17] it was 0.762; in experiment [18], 0.247.
For TCTTATAGGTAAAAGGTGAAAGTCGGTGTGGTAA, the PBM binding z-score came out at 5.43 in [1]; 5.26 in [2]; 1.47 in [3]; 1.32 in [4]; 3.07 in experiment [5]; 1.92 in experiment [6]. Also, the PBM binding z-score in experiment [7] was found to be 0.675; in [8], 3.31; in experiment [9] it was 1.6; in [10] it was 2.21; in experiment [11], 1.91; in [12], 2.24. Besides, the PBM binding z-score is 0.977 in experiment [13]; 1.69 in experiment [14]; 3.2 in [15]; 1.8 in experiment [16]; 0.525 in experiment [17]; 0.326 in [18].
On to ACTAGCAGGCCAAGGGCCACTCAAGATTAGTCCG, for which the PBM binding z-score in experiment [1] was 0.244; in [2] it was 0.822; in experiment [3], -0.352; in experiment [4], -1.82; in [5], -0.633; in [6] it was -0.879. Further, the PBM binding z-score in [7] was -0.75; in [8], -0.678; in [9] it was -0.685; in experiment [10], 0.884; in experiment [11] it was 0.598; in experiment [12], 0.143. Besides, the PBM binding z-score in experiment [13] was 0.443; in [14] it was -0.506; in [15] it was 0.0111; in experiment [16], -0.212; in [17] it was -0.921; in experiment [18] it was -0.964.
Take CCTAGTGGGCCAAAAAGGTCATTGATGCCGATAA: the PBM binding z-score in experiment [1] was 3.84; in [2], 4.01; in experiment [3] it was -0.411; in experiment [4], -0.658; in [5], 3.24; in experiment [6], 4.65. Further, the PBM binding z-score in experiment [7] came to 3.02; in experiment [8], 4.62; in [9], 1.5; in experiment [10], 3.94; in experiment [11] it was 4.28; in experiment [12], 4.7. In addition, the PBM binding z-score in experiment [13] was 4.5; in experiment [14], 0.794; in [15], 4.79; in [16], 2.71; in experiment [17], 0.434; in [18], 2.66.
With ATATGTAGATTAAGGGTCATTCAGGTTGGTTCGC, the PBM binding z-score in [1] is 1.15; in [2] it was 3.34; in experiment [3], 1.32; in [4], 1.38; in [5] it was 3.29; in experiment [6], 4.89. The PBM binding z-score in experiment [7] came to 2.6; in experiment [8], 4.45; in experiment [9], 2.24; in experiment [10], 2.88; in [11], 3.42; in experiment [12] it was 3.56. In addition, the PBM binding z-score stood at 2.52 in experiment [13]; 2.22 in [14]; 4.48 in [15]; 3.17 in [16]; 1.19 in experiment [17]; 4.19 in experiment [18].
In the case of GCGACTGGGGCAAAGCAAGTTACCATAAGGTTGG, the PBM binding z-score in [1] was 4.67; in [2], 3.4; in [3], -0.185; in [4], -1.06; in experiment [5], 0.355; in experiment [6], -0.0344. The PBM binding z-score in experiment [7] was -0.458; in [8], 0.375; in experiment [9], -0.721; in [10], 0.659; in experiment [11], 0.158; in experiment [12], 0.0953. The PBM binding z-score in experiment [13] is 0.244; in experiment [14], -0.247; in experiment [15] it was 0.26; in experiment [16], 0.526; in [17], -0.346; in [18] it was -0.341.
